# From PubChem BioAssay (NCATS)
# Inconclusive results are not listed. A number with no mark means an inactive call. Activity calls are given as the source filed them. The call rests on the fitted dose curve; in most records, active means well fitted curve in either direction with a large enough effect (not every such curve was filed as active); inconclusive means small, poorly fitted or top-dose-only effect, or another doubt; inactive means flat fitted curve, though single readings scatter.
# Test: NFAT Signaling Pathway (AID 444)
# Details: Jurkat NFAT-bla M1, carbachol, beta-lactamase ratio, 5 h; at 7.69 µM (top of the series) unless noted
# Excerpt: NCGC Assay Overview: The nuclear factor of activated T cells (NFAT) family of transcription factors has been found primarily in most immune system cells and some other non-immune cells. NFAT plays the immunomodulatory role, primarily in T-cell activation and differentiation. NFAT target genes are also involved in the regulation of apoptosis and differentiation in non-immune cell types. The NFAT sequence was engineered to the upstream of the ?-lactamase reporter gene and transfected into Jurkat cells with co-transfection of muscarinic receptor1 [provided by Invitrogen Corp]. When an extracellular stimulus, such as carbachol, binds to the GPCR M1 receptor, it stimulates a signaling cascade that activates NFAT response element and ?-lactamase expression by phosphorylating the NFAT binding protein. This cell based ?-lactamase reporter gene assay can accurately monitor any changes occurring along the NFAT pathway, and can be used for screening small molecule inhibitor or activator upon activation by carbachol EC50 concentration. A small molecular library were screened in a titration series resulting in AC50s (can be either IC50s or EC50s).
# NCGC Assay Protocol Summary: The cells were prepared in RPMI 1640 medium containing 0.1% dialyzed FBS and 25 mM HEPES at 1.6 x 10^6cell/ml. The assay was performed in 1536-well plate format as follows: 5 ul of cell preparation 23 nl of compounds 1ul of carbachol (final concentration 1 uM) Briefly centrifuge the plates and incubate at 37 °C for 5 hours 1 ul of CCF4 dye mixture Incubate the plates at RT for 1 hour Read the plate in EnVision plate reader (Ex= 405nm, and Em1=460nm and Em2=530nm). The %Activity was determined from the ratio of 460nm/530nm. Data normalization and AC50 calculations were accomplished using GeneData software.
# On the % scale 0 is the no-effect control and ±100 the full control effect.
row,Structure (SMILES),"activity change, negative = inhibition"
1,O=[N+]([O-])c1ccc2c(c1)S(=O)c1ccccc1-2 (stereo not given),10.5%
2,C[C@@]12CCC(=O)C=C1CC[C@H]1[C@@H]2[C@@H](O)C[C@]2(C)[C@@H]1CC[C@@]2(O)C(=O)COC(=O)C1CCCC1,4.12%
3,Oc1cc(O)c2c(c1)O[C@@H](c1ccc(O)c(O)c1)[C@H](O[C@@]1(c3cc(O)c(O)c(O)c3)Oc3cc(O)cc(O)c3[C@H](O)[C@@H]1O)C2,13.8%
4,Oc1ccc([C@@H]2CNCCc3c2cc(O)c(O)c3Cl)cc1,1.42% [at 38 µM]
5,COc1ccc(C[C@@H]2C(=O)N[C@H](C)C(=O)N(C)[C@@H]3Cc4ccc(cc4)Oc4cc(ccc4O)C[C@H](C(=O)N[C@@H](C)C(=O)N[C@H](C)C(=O)N2C)N(C)C3=O)cc1,-132% (active)
6,Cc1nc2ccccc2nc1-c1ccc(N=[N+]([O-])c2ccc(-c3nc4ccccc4nc3C)cc2)cc1,-3.33%
7,CN(C)Cc1cc(C(C)(C)C)cc(CN(C)C)c1O,3.21%
8,O=C(O)[C@H]1CC=CC[C@@H]1C(=O)Nc1cccc(O)c1,9.88%
9,CC(NC(=O)c1ccccc1)(C(=O)O)C(=O)O,-6.87%
10,O=C(O)C1C(C(=O)O)C(C(=O)O)C1C(=O)O (stereo not given),-1.31%
11,O=S1(=O)CCN(Cc2ccccn2)CC1,13%
12,CC#C[C@@]1(O)CC[C@@H]2[C@@H]3CCC4=CC(=O)CCC4=C3[C@@H](c3ccc(N(C)C)cc3)C[C@]21C,7.8% [at 38 µM]
13,O=C(O)C(Cl)(c1ccccc1)c1ccccc1,6.6%
14,COCCn1c(=O)c(-c2ccc(OC)cc2)nc2cnc(Oc3ccccc3)nc21,12.7%
15,Cn1c(=O)c2c(nc(Cc3ccccc3)n2CC(=O)O)n(C)c1=O,0.0397%
16,NC(=O)NCCS[C@H]1CCCC[C@@H]1O,3.5%
17,CC1(CC(=O)O)O[C@H]2CCCCC[C@H]2O1 (stereo not given in full) (tested in a mixture with another compound),-4.93%
18,Cc1[nH]c(C)c(CN(C)C)c1CN(C)C,-26.2%
19,O=CN1CCN(C[C@H](O)CN2CCCCC2)CC1,-4.36%
20,O=C(Nc1ccc2ncccc2c1)Nc1ccc2ncccc2c1,21.4%

row,Structure (SMILES),"activity change, negative = inhibition"
1,CC[C@H](C)[C@@H]1O[C@]2(CC[C@@H]1C)C[C@H]1C[C@H](CC=C(C)[C@@H](O[C@H]3C[C@H](OC)[C@H](O[C@H]4C[C@H](OC)[C@H](O)[C@H](C)O4)[C@H](C)O3)[C@@H](C)C=CC=C3CO[C@@H]4[C@@H](O)C(C)=C[C@H](C(=O)O1)[C@@]34O)O2,-10.6% [at 38 µM]
2,O=c1[nH]c(SCc2cccc([N+](=O)[O-])c2)nc2nc[nH]c12,-8.58%
3,O=c1c(-c2cccs2)nc2cnc(Oc3ccccc3)nc2n1C1CC1,22.4%
4,C[N+](C)(C)CCCSc1nc2ccccc2[nH]1,-15.2%
5,Cc1cn([C@H]2C[C@H](O)[C@@H](COC(N)=O)O2)c(=O)[nH]c1=O,0.228%
6,CCOC(=O)c1cnc(N(C)C)nc1SC(=N)N,11.3%
7,Clc1ccc(CSC2=NCCN2)cc1Cl,-19.4%
8,COc1cc2c(cc1O)[C@@H](c1cc(O)c(O)c(OC)c1)[C@@](O)(C(=O)O)[C@@H](CO)[C@@H]2O,-5.96%
9,O=C(O)CCC(=O)c1ccc[nH]1,3.55%
10,N=C(N)SCc1ccc(Cl)cc1Cl (tested in a mixture with another compound),-21.9%
11,O=C(O)c1ccc(C(=O)O)c2c(C(=O)O)ccc(C(=O)O)c12,5.59%
12,COc1ccc2nc(NCN3C(=O)c4ccccc4C3=O)sc2c1,-16%
13,Cc1ccc(S(=O)(=O)OC2CCN(C)CC2)cc1,2.31%
14,CC(C)[C@@H]1OC(=O)C=CC=CC=CC=CC=CC[C@@H](O)[C@H](C)[C@@H](O)C[C@H](O)C[C@H](O)C[C@H](O)C[C@H](O)C[C@H](O)C[C@H](O)C=C[C@@H]1C,9.95%
15,COc1ccc(N(CC(=O)O)N=O)cc1,11.2%
16,O=C(O)CCc1ccc(-c2ccccc2)[nH]1,13.2%
17,Cc1ccc(CCCC(=O)O)cc1C,9.24%
18,C[N+]1([C@H](CO)Cc2c[nH]c3ccccc23)Cc2ccccc2C1,-15.6%
19,COc1ccccc1OC[C@H](O)CN1CCN(CC(=O)Nc2c(C)cccc2C)CC1,12.3% [at 38 µM]
20,Nc1nc2c(c(=O)[nH]1)CN(CCCN1CCOCC1)CN2,5.13%
